Consider 5 compounds from PubChem BioAssay.

As usually defined, the viability is a read-out of living cells in per cent, often relative to untreated cells. As usually defined, the inhibition is the change of the read-out against control, counted positive when it falls.

Records with an inconclusive call do not appear. The source made the active and inactive calls.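 The calls were made as follows, unless noted: active = viability at or below 27.92% in each of two runs, the all-compound median minus 4 SD; inconclusive = no clear call, values can overlap the other calls; inactive = the rest.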

Test [1] can be described thus: Her2 expression decrease, cell viability multiplex – SKBR3 breast tumor cells, AlphaScreen, ATP viability, primary screen (AID 461;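 active = Her2 level under about 52% in both replicate screens, with viability over 70% of control, limit read from the data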;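 as to Her2 level: lower value means less Her2 protein in the cells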;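 as to viability: percent of carrier control wells set as 100% viability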). To be noted: SKBR3 Her2 protein level, 18-24 h, measured here: SKBR3 viability, ATP luminescence, at 10 µM. A general note: Bead proximity is the source of the signal in Alpha formats.
The target of test [2] is Receptor tyrosine-protein kinase erbB-2 (Homo sapiens) (UniProt P04626). The description is as above. The settings on record: 18-24 h, at 10 µM, stronger effect = lower value.
Chain of Receptor tyrosine-protein kinase erbB-2 (Homo sapiens) (P04626 whole entry, looked up): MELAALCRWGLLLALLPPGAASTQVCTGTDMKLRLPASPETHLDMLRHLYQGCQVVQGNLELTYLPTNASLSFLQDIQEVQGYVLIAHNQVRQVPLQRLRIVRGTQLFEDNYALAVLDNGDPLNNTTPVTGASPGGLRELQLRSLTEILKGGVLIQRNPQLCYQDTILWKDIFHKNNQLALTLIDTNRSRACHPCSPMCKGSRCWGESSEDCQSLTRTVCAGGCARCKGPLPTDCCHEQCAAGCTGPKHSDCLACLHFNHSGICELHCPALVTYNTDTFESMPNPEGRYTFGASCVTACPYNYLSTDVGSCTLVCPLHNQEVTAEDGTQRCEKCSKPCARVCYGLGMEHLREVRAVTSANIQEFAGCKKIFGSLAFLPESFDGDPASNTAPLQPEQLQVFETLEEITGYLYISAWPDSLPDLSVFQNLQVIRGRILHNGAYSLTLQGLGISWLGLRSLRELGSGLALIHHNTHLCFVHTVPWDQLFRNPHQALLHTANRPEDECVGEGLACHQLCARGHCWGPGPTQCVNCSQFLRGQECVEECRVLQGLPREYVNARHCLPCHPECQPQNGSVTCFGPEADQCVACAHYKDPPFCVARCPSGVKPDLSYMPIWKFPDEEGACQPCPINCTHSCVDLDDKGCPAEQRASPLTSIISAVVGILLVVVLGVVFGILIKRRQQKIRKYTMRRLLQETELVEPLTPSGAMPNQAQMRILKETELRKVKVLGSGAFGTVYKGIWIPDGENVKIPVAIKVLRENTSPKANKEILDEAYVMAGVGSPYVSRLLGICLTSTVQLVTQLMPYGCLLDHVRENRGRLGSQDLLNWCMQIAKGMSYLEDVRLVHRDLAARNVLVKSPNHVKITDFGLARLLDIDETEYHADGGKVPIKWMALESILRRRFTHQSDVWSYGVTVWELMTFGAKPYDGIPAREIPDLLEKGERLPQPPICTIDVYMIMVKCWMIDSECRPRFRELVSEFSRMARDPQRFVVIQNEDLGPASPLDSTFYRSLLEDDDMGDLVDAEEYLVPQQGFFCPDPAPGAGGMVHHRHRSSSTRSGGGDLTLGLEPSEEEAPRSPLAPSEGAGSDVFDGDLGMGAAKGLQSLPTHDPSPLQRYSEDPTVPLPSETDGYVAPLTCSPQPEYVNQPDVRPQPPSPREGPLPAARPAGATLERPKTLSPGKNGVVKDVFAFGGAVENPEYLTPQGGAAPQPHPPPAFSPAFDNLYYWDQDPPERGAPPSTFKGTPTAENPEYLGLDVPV
A short description of test [3]: reduced viability of SK-BR-3 breast cancer cells – cell-based, 24 h, human, pilot screen (AID 572;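 active = viability at or below 10% of carrier control in both of two separate runs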;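 also: compound exposure lasted between 18 and 24 h rather than exactly 24 h; 100% = carrier-treated control wells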). To be noted: SK-BR-3 viability, CellTiter-Glo luminescence, at 10 µM, stronger effect = lower value.
A short description of test [4]: HUVEC growth inhibition – cell-based, human, primary screen (AID 575;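 active = viability at or below 30% in both replicate assays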;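 also: 100% = median of untreated cell wells with 0.1% DMSO on each plate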). To be noted: HUVEC proliferation, CellTiter-Glo luminescence, 72 h; at 10 µM; stronger effect = lower value. A general note: ATP-based viability assays read luminescence as a measure of living cells.
Test [5] can be described thus: H69AR cell proliferation blockers – human, duplicate replicates, primary screen (AID 580;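 active = viability at or under a set limit in both replicates, limit being median viability minus 3 SD, cut at about 48% in these data, passing the limit was not always enough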;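 also: 100% = mean luminescence of untreated wells and 0% = no signal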). The settings on record: H69AR lung tumor cells viability, ATP luminescence, 72 h; at 10 µM; stronger effect = lower value.
The nature of test [6]: MRP1 drug-resistance reversers in H69AR cells – cell-based, doxorubicin co-treatment, pilot screen (AID 601;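 active = viability loss from added drug above about 55%, and viability with drug at most 40%, in both replicates, limit read from the data, passing the limit was not always enough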). The settings on record: CellTiter-Glo, 72 h, at 10 µM; for differential viability (reversal): stronger effect = higher value.
Test [7] in a line: yeast transport mutant growth inhibition pilot in 384-well plates, post-Golgi transport modulator project (AID 636; in the data active = inhibition above about 31%). To be noted: absorbance 615 nm, about 18 h, stronger effect = higher value.
The nature of test [8]: growth suppression of yeast trafficking mutant, preliminary HTS, modulators of trafficking downstream of Golgi apparatus project, 1536-format plate, OD 615 nm (AID 637; in the data active = inhibition above about 30%). The settings on record: yeast transport mutant growth, absorbance 615 nm, 18 h; stronger effect = higher value.
Test [9] in a line: S. cerevisiae growth inhibition in permissive medium (OD615), pilot counter-assay for S. cerevisiae lifespan shortening project, permissive growth control (AID 705;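 active = growth inhibition above 25% in both replicates, a cutoff set 3 SD above the mean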). The settings on record: OD615, 24 h, at 10 µM, stronger effect = higher value.
Test [10] is described as follows: S. cerevisiae growth inhibition in restrictive medium, OD615, pilot screen, restrictive growth control, yeast lifespan reduction project (AID 706;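 active = growth inhibition above a set limit, 3 SD over mean compound inhibition, in both replicates, cut at about 43% in these data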;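 also: modified DeaD lifespan yeast strain shifted to restrictive glucose medium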). To be noted: OD615, 48 h, at 10 µM, stronger effect = higher value.
The nature of test [11]: doxorubicin toxicity protection in MRP-1 cells – H69AR cells, CellTiter-Glo, duplicate, MRP-1 activator project, pilot screen (AID 807;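 active = viability increase at or above a cutoff of the median across tested compounds plus 3 SD, cut at about 8.5% in these data, passing the limit was not always enough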;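 also: compound pretreatment 18-22 h then 72 h combined with doxorubicin; 0% = doxorubicin alone and 100% = vehicle without doxorubicin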). The settings on record: H69AR viability with doxorubicin, CellTiter-Glo luminescence; at 10 µM; stronger effect = higher value.
A short description of test [12]: viability of HCT116 without oncogenic beta-catenin – human colon tumor cells, pilot screen (AID 823;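 active = cell viability at or below a set limit in both duplicate runs, the limit being the all-compound median minus 4 SD, cut at about 23% in these data, passing the limit was not always enough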;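 also: 0% = wells killed by 20 µM Hyamine and 100% = untreated DMSO cell wells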). To be noted: HCT116 beta-catenin knockout viability, CellTiter-Glo, 60 h; at 10 µM; stronger effect = lower value.
Test [13] can be described thus: viability of PTEN-null HCT116 cells – cell-based, HCT116 clonal line, CellTiter-Glo, pilot screen (AID 824).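 Also: 0% = 20 µM Hyamine control and 100% = vehicle cell control.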 The settings on record: HCT116 PTEN-deleted viability, 60 h, at 10 µM, stronger effect = lower value.
Test [14] is described as follows: RAM pathway blockade in budding yeast – dse1pr::URA3 reporter, 5-FOA selection, pilot screen (AID 869;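 active = inhibition over a set limit, the all-compound mean plus 3 SD, in both replicate runs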;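 also: 0% = DMSO wells with no growth and 100% = 10 µM 1-NA-PP1 with full growth; RAM network block rescues cells from 5-FOA so hits raise OD615 growth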). The settings on record: S. cerevisiae dse1pr::URA3 5-FOA growth, OD615, 2 d; at 10 µM; stronger effect = higher value; strain carries analog-sensitive mutant Cbk1 kinase.
Test [15] in a line: RAM signaling pathway blockade in yeast – S. cerevisiae, Pdr1DBD-CYC8 efflux-inhibited sensitized strain, primary screen (AID 1298;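 active = RAM network inhibition above 8.4% in each of two replicates, 3 SD over the compound average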;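 also: 0% = DMSO untreated cells without growth and 100% = 10 µM 1-NA-PP1 full growth; higher means more yeast growth rescued from 5-FOA killing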). To be noted: S. cerevisiae cbk1-as DSE1-URA3 strain, 5-FOA growth OD615, 2 d; at 50 µM; stronger effect = higher value.
The mark [16] stands for this setting: H69AR cells + 2 uM doxorubicin, measured here: viability with 2 uM doxorubicin, stronger effect = lower value.
Where [17] appears, read: H69AR cells, compound alone cytotoxicity.

As to `COc1ccc(NC(=O)CSc2nnc(Cc3cccn3C)n2-c2ccc(F)cc2)cc1`, the viability in test [1] was 96%; in test [3] it was 96% (inactive); in [4], 94.4% (inactive); in [5] it was 94.8% (inactive); in [6] (setting [16]), 110%; in test [6] (setting [17]), 94.8%. Further, the viability in test [12] is 88.8% (inactive); in test [13], 86% (inactive). For the same compound, in test [2], the Her2 level was 112% (inactive). The differential viability (reversal) in [6] (H69AR cells + 2 uM doxorubicin) is -14.7% (inactive). The values for the inhibition in test [7], in test [8] and in [14] were -2.27% (inactive), -6.5% (inactive) and 2.56% (inactive), respectively. Further, the growth inhibition in test [9] was 4.66% (inactive); in test [10] it was 11.6% (inactive). Besides, the viability increase in test [11] was -2.27% (inactive). The RAM network inhibition in [15] was 8.6% (inactive).

As to `O=C(c1cc2ccccc2oc1=O)N1CCN(c2ccc(N3CCOCC3)nn2)CC1`, the viability was 98% in test [1]; 98% (inactive) in test [3]; 88.5% (inactive) in test [4]; 101% (inactive) in test [5]; 93.9% in test [6] (setting [16]); 101% in test [6] (setting [17]). The viability was 101% (inactive) in test [12] and 96.6% (inactive) in [13]. Moreover, in test [2], the Her2 level was 118% (inactive). Moreover, the differential viability (reversal) in test [6] (H69AR cells + 2 uM doxorubicin) was 7.39% (inactive). Besides, the inhibition was -0.77% (inactive) in test [7], -2% (inactive) in [8] and 0.885% (inactive) in [14]. Moreover, the growth inhibition in test [9] was 5.29% (inactive); in [10], -7.26% (inactive). The viability increase in [11] is -1.81% (inactive). The RAM network inhibition in test [15] was -0.58% (inactive).

As to `O=C(CSc1nnnn1-c1ccccc1Cl)Nc1ccc2c(c1)OCCO2`, the viability in test [1] was 91.5%; in [3], 91.5% (inactive); in test [4], 101% (inactive); in test [5], 77.2% (inactive); in test [6] (setting [16]), 85.2%; in test [6] (setting [17]), 77.2%. Moreover, the viability is 99.4% (inactive) in test [12] and 87.5% (inactive) in test [13]. For the same compound, the Her2 level in [2] is 96% (inactive). In addition, the differential viability (reversal) in test [6] (H69AR cells + 2 uM doxorubicin) is -7.98% (inactive). In addition, the inhibition is -0.4% (inactive) in test [7], 4.33% (inactive) in test [8] and 2.22% (inactive) in [14]. The values for the growth inhibition in [9] and in test [10] were 1.69% (inactive) and 3.15% (inactive), respectively. The viability increase in test [11] was 1.44% (inactive). In addition, the RAM network inhibition in test [15] is 5.58% (inactive).

Turning to `Clc1ccc(SCCCCn2ccnc2)cc1`, the viability in test [1] is 90.5%; in test [3] it was 90.5% (inactive); in test [4], 102% (inactive); in test [5] it was 99.2% (inactive); in test [6] (setting [16]), 88.3%; in test [6] (setting [17]), 99.2%. Moreover, the viability in test [12] is 64.8% (inactive); in test [13], 65.7% (inactive). In test [2], the Her2 level is 113% (inactive). Besides, in [6] (H69AR cells + 2 uM doxorubicin), the differential viability (reversal) was 10.9% (inactive). For the same compound, the inhibition in test [7] is 1.22% (inactive); in test [8], -1% (inactive); in [14] it was 0.96% (inactive). The growth inhibition in [9] was 1.02% (inactive); in test [10], -14.2% (inactive). In test [11], the viability increase is 0.79% (inactive). In test [15], the RAM network inhibition is -0.38% (inactive).

Consider `O=C(CCCn1c(=O)c2sccc2n(Cc2cc(=O)n3ccccc3n2)c1=O)NCc1ccco1`, for which the viability in test [1] is 82.5%; in [3], 82.5% (inactive); in [4], 87.7% (inactive); in [5], 77% (inactive); in test [6] (setting [16]), 80%; in [6] (setting [17]), 77%. The viability in test [12] was 91.3% (inactive); in test [13] it was 99.3% (inactive). The Her2 level in test [2] is 126% (inactive). In addition, the differential viability (reversal) in test [6] (H69AR cells + 2 uM doxorubicin) is -2.97% (inactive). Further, the inhibition is 3.59% (inactive) in test [7], -4.33% (inactive) in test [8] and -0.225% (inactive) in test [14]. In addition, the growth inhibition in test [9] was -9.24% (inactive); in [10], -2.77% (inactive). Besides, in [11], the viability increase was -1.87% (inactive). In addition, the RAM network inhibition in test [15] is 0.21% (inactive).
